These results are taken from the supplement of paper PMC7380943.

Assay [1] has as its system CLZ3 (HCA2 human fibroblast dual HR-NHEJ reporter). Nature of the assay: NHEJ repair efficiency (GFP+ cells) relative to control (log10 fold); higher = more non-homologous end joining. To be noted: 5 µM; doxycycline 0.5 ug/mL.
For assay [2] the test system is unchanged. Nature of the assay: HR repair efficiency (tdTomato+ cells) relative to control (log10 fold); higher = more homologous recombination. The settings on record: 5 µM; doxycycline 0.5 ug/mL.

Structures are written as SMILES.
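Wherever HR repair efficiency (tdTomato+ cells) relative to control is given: compound given one day before doxycycline, which switches on I-SceI endonuclease expression to create double-strand breaks within the integrated reporter.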
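Wherever NHEJ repair efficiency (GFP+ cells) relative to control is given: compound given one day ahead of doxycycline, which switches on I-SceI endonuclease to cut the chromosomally integrated reporter and create DSBs.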

With `c1cc2c(cc1[C@H]1OC[C@H]3[C@@H]1CO[C@H]3c1ccc3c(c1)OCO3)OCO2` [Asarinin], the “NHEJ repair efficiency (log10)” value in assay [1] was -0.271. For the same molecule, in assay [2], the “HR repair efficiency (log10)” value was -0.223.

`O=c1ccc2ccc3occc3c2o1` [Isopsoralen]: in assay [1], the “NHEJ repair efficiency (log10)” value is -0.0427. In addition, the “HR repair efficiency (log10)” value in assay [2] was -0.0598.

Regarding `CC(C)c1cc2c(c(O)c1O)[C@@]1(C(=O)O)CCCC(C)(C)[C@@H]1CC2` [Carnosic acid], the “NHEJ repair efficiency (log10)” value in assay [1] came out at 0.106. Moreover, the “HR repair efficiency (log10)” value in assay [2] came out at 0.167.

Consider `C/C=C/C#CC#C/C=C/c1ccco1` [Atractylodin], for which, in assay [1], the “NHEJ repair efficiency (log10)” value was found to be 0.014. For the same molecule, the “HR repair efficiency (log10)” value in assay [2] worked out at 0.114.

As for `COc1ccc2c(c1OC)CN1CCc3cc4c(cc3C1C2)OCO4` (stereo not drawn) [Tetrahydroberberine], the “NHEJ repair efficiency (log10)” value in assay [1] is -0.000562. Also, the “HR repair efficiency (log10)” value in assay [2] came out at 0.103.

In the case of `O=C1C[C@@H]2OCC=C3CN4CC[C@]56c7ccccc7N1[C@H]5[C@H]2[C@H]3C[C@H]46` [Strychnine], the “NHEJ repair efficiency (log10)” value in assay [1] is 0.104. In addition, in assay [2], the “HR repair efficiency (log10)” value is -0.0183.

As for `COc1cc([C@H]2OC[C@H]3[C@H]2CO[C@@H]3c2cc(OC)c(O[C@@H]3O[C@H](CO)[C@@H](O)[C@H](O)[C@H]3O)c(OC)c2)cc(OC)c1O[C@@H]1O[C@H](CO)[C@@H](O)[C@H](O)[C@H]1O` [Eleutheroside D], the “NHEJ repair efficiency (log10)” value in assay [1] was 0.0455. In addition, the “HR repair efficiency (log10)” value in assay [2] is -0.0848.

`CC(=O)OC[C@]12[C@H](OC(C)=O)[C@H](OC(C)=O)[C@@H]3[C@@H](OC(C)=O)[C@@]14O[C@@]3(C)COC(=O)c1cccnc1CCC(C)C(=O)O[C@@H]([C@H](OC(=O)c1ccccc1)[C@@H]2OC(C)=O)[C@]4(C)O` (stereo partly drawn) [Wilforine]: the “NHEJ repair efficiency (log10)” value in assay [1] was -0.122. The “HR repair efficiency (log10)” value in assay [2] turned out to be 0.027.

In the case of `CC(C)=CCC[C@](C)(O)[C@H]1CC[C@]2(C)[C@@H]1[C@H](O)C[C@@H]1[C@@]3(C)CC[C@H](O)C(C)(C)[C@@H]3[C@@H](O[C@@H]3O[C@H](CO)[C@@H](O)[C@H](O)[C@H]3O)C[C@]12C` [Ginsenoside Rh1], in assay [1], the “NHEJ repair efficiency (log10)” value is -0.0663. For the same molecule, in assay [2], the “HR repair efficiency (log10)” value stood at 0.25.
